34 molecules from the supplement of paper PMC8183993 can be followed below.

Values joined by “and” are separate entries in the source; they are usually repeats but may differ in a detail not shown here. Identical values can stand only once. Counter-ions that a name gives are not always drawn. ± gives the standard deviation of the averaged measurements. The full ranking holds about 3,100 compounds; the median of “mean cytoplasmic OPP incorporation (global translation) relative to DMSO” is about 100, and the lowest 2% start at about 56. Only a selection was taken, and the lowest values are over-represented in it overall.

This experiment deals with U2OS. Description: mean cytoplasmic OPP incorporation (global translation) relative to DMSO (% of DMSO); higher = more protein synthesis. Conditions: 10 µM; 24 h. As to the method: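 Primary image-based screen in U2OS cells: compounds at 10 uM for 24 h, then a 1 h o-propargyl-puromycin (OPP) pulse, click labelling, and high-throughput microscopy. Mean cytoplasmic OPP intensity and nuclei count were normalised to DMSO wells within each plate (DMSO = 100) and averaged over triplicate plates.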
As for `COCC(=O)O[C@]1(CCN(C)CCCc2nc3ccccc3[nH]2)CCc2cc(F)ccc2[C@@H]1C(C)C` [Mibefradil dihydrochloride], the “mean cytoplasmic OPP incorporation” value turned out to be 116.
Regarding `CC(C)[C@H]1c2ccc(F)cc2CC[C@@]1(CCN(C)CCCc1nc2ccccc2[nH]1)OC(=O)C1CC1` [NNC 55-0396 dihydrochloride], the “mean cytoplasmic OPP incorporation” value was found to be 55.5.
Turning to `N#Cc1ccc(NCCNCC(=O)N2CCC[C@H]2C#N)nc1` [NVP DPP 728 dihydrochloride], the “mean cytoplasmic OPP incorporation” value worked out at 90.3.
As for `COc1ccc(CCN(C)CCCN2CCc3cc(OC)c(OC)cc3CC2=O)cc1OC` [Zatebradine hydrochloride], the “mean cytoplasmic OPP incorporation” value was 107.
On to `COc1cc(N)c(Cl)cc1C(=O)OCCCN1CCCCC1`, for which the “mean cytoplasmic OPP incorporation” value was found to be 104.
For the molecule `O=C(O)c1ccc(N2C(=O)C(=Cc3ccccc3)SC2=S)cc1`, the “mean cytoplasmic OPP incorporation” value came to 102.
In the case of `O=C(NCCN1CCOCC1)c1ccc(Cl)cc1` [Moclobemide], the “mean cytoplasmic OPP incorporation” value was found to be 91.9.
In the case of `O=C1C(Cl)=C(NCCN2CCOCC2)C(=O)c2ncccc21`, the “mean cytoplasmic OPP incorporation” value turned out to be 31.
To `Cc1cc(-c2ccccc2)nnc1NCCN1CCOCC1` [Minaprine dihydrochloride] belongs 99.4; to `Cl/C(=C\n1cncn1)c1ccc(Cl)cc1Cl` [Loreclezole hydrochloride], 98.7.
For the molecule `Cc1oc(S(=O)(=O)N2CCCCC2)cc1NC(=O)Nc1ccccc1`, the “mean cytoplasmic OPP incorporation” value turned out to be 102.
Turning to `O=C(NCCCCN1CCN(c2cccc(Cl)c2Cl)CC1)c1ccc2c(c1)Cc1ccccc1-2`, the “mean cytoplasmic OPP incorporation” value was 107.
On to `Cc1cn(CCN2CCN(c3ccccc3-c3cc(C#N)cc(C(=O)NCCCN4CCCC4)c3)CC2)c2ccccc12`, for which the “mean cytoplasmic OPP incorporation” value amounted to 30.6.
For the molecule `COc1ccccc1N1CCN(CCCCNC(=O)c2ccc3ccccc3c2)CC1`, the “mean cytoplasmic OPP incorporation” value came out at 112.
To `CC(C)=CCC/C(C)=C/CC/C(C)=C/CSCC(=O)O` [Farnesylthioacetic acid] belongs 96.1; to `CSCC[C@H](NC=O)C(=O)N[C@@H](CC(=O)O)C(=O)NCC(=O)N[C@@H](CS)C(=O)N[C@@H](CCC(=O)O)C(=O)N[C@@H](CC(C)C)C(=O)O`, 103; to `CC(=O)N1CCN(C)CC1` [1-Acetyl-4-methylpiperazine hydrochloride], 99.1.
To `Cc1ccc([N+](=O)[O-])cc1S(=O)(=O)N(C)C` belongs 94.1; to `Cc1ccc([N+](=O)[O-])cc1S(=O)(=O)N(C)/N=C/c1cnc2ccc(Br)cn12`, 44.3.
For `Cn1cccc1/C=C1\C(=O)NC(=O)c2ccccc21`, the “mean cytoplasmic OPP incorporation” value is 89.4.
For `CC(C)Oc1cc(Nc2nc(N[C@@H](C)c3ccc(F)cn3)ncc2Cl)n[nH]1`, the “mean cytoplasmic OPP incorporation” value was 110.
Regarding `Cc1cc(Nc2ncc(Cl)c(Nc3ccccc3S(=O)(=O)C(C)C)n2)c(OC(C)C)cc1C1CCNCC1` [Ceritinib (LDK378)], the “mean cytoplasmic OPP incorporation” value was found to be 25.4.
As for `O=C1c2ccccc2C(=O)c2c1ccc(O)c2O` [Alizarin], the “mean cytoplasmic OPP incorporation” value was 106.
For the molecule `O=C1c2ccccc2-c2nc3nonc3nc21`, the “mean cytoplasmic OPP incorporation” value was found to be 81.3.
The value for `O=C1C(SCCO)=C(SCCO)C(=O)c2ccccc21` was 71.3 and 55.3.
As to `O=[N+]([O-])c1ccc(Oc2ccc(Br)cc2)c(C(O)P(=O)(O)O)c1` (centres undefined), the “mean cytoplasmic OPP incorporation” value was 95.9.
Take `COC(=O)C(Cc1ccc(OCCn2c(=O)sc3cc(C(=O)c4ccccc4)ccc32)cc1)C(=O)OC`: the “mean cytoplasmic OPP incorporation” value is 105.
To `CC(=O)OC[C@H]1O[C@@H]([S-])[C@H](OC(C)=O)[C@@H](OC(C)=O)[C@@H]1OC(C)=O.CCP(CC)CC.[Au+]` [Auranofin] belongs 10.4; to `CCCCc1nc2ccn(Cc3cccs3)c(=O)c2n1Cc1ccc(-c2ccccc2-c2nn[nH]n2)cc1`, 104.
Take `COc1cc(-c2cn(C)c(=O)c3cnccc23)c(OC)cc1CN(C)C`: the “mean cytoplasmic OPP incorporation” value turned out to be 95.8.
To `c1ccc(-c2n[nH]c3c2oc2ccccc23)cc1` belongs 87.3; to `O=C1NC(=O)/C(=C/c2ccc3nccc(-c4ccncc4)c3c2)S1`, 90.1; to `Cc1[nH]c(=O)c(C#N)cc1-c1ccncc1` [Milrinone], 94.4.
`O=C1NCCc2[nH]c(-c3ccncc3)cc21`: the “mean cytoplasmic OPP incorporation” value was determined as 49.9 ± 13.
